Assay results: PubChem BioAssay AID1851 (National Center for Advancing Translational Sciences (NCATS), 2009)
The campaign covered roughly 16,000 compounds. About 5,800 (36%) were called active. Roughly 23% stayed inconclusive and do not appear here. The call rests on the fitted dose curve; in most records, active means well fitted curve in the direction sought with a large enough effect; inconclusive means small, poorly fitted or top-dose-only effect, or effect the other way; inactive means no such curve, though single readings can be large or run the other way. This is one part of the list.

These compounds were tested against Cytochrome P450 2C19 (Homo sapiens) (UniProt P33261) (assay: Cytochrome panel assay with activity outcomes). Conditions: recombinant CYP, pro-luciferin dealkylation, luminescence, p450-cyp2c19; series mostly up to 57.1 µM; activity, negative = inhibition: at the top concentration.
Cytochrome P450 2C19 (Homo sapiens), sequence (P33261 whole entry, looked up): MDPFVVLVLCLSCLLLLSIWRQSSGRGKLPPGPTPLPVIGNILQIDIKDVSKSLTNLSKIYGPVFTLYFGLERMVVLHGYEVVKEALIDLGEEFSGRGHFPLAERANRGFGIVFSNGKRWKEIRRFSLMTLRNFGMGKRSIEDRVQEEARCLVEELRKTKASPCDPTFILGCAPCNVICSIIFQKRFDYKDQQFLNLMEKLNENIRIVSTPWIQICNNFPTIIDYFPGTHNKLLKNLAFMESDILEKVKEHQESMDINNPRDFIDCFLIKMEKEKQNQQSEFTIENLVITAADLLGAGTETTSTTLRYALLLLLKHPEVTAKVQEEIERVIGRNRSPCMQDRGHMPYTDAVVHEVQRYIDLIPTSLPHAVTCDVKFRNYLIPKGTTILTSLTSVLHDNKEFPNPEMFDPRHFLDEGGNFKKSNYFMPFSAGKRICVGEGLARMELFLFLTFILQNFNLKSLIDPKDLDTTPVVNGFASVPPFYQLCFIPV
On the % scale 0 is the no-effect control and ±100 the full control effect.

Row | SMILES | AC50 | activity, negative = inhibition
1 | CC(C)Oc1ccc2c(=O)c3cc(C(=O)O)ccc3oc2c1 |  | -30.5% (inactive)
2 | O=C(O)CCC(O)=C1S(=O)(=O)OCCOS1(=O)=O |  | 3.76% [at 11.4 µM] (inactive)
3 | COc1ccc(C2C(C(=O)N3CCOCC3)CCC(=O)N2c2ccc(OC)cc2)cc1 (stereo not drawn) |  | -8.37% (inactive)
4 | CC(C)/C(=N/[N+](C)(C)C)c1ccccc1 |  | 18.6% [at 11.4 µM] (inactive)
5 | O=C(Cc1ncc(C(F)(F)F)cc1Cl)Nc1cccc(Br)c1 | 2.82 µM (active) | 
6 | O=C(C1CCN(S(=O)(=O)c2cccc3nsnc23)CC1)N1CCCc2ccccc21 | 2 µM (active) | 
7 | COc1cccc(-c2ccc3ncnc(NCc4cccnc4)c3c2)c1 | 0.0126 µM (active) | 
8 | Cn1c(=O)c2[nH]c(CCCc3ccc([N+](=O)[O-])cc3)nc2n(C)c1=O |  | 6.48% [at 11.4 µM] (inactive)
9 | O=C(NC1CCCC1)c1cnn2c(C(F)(F)F)cc(-c3ccco3)nc12 | 11.2 µM (active) | 
10 | CC(C)(C)C(=O)NC(=S)NCCc1ccccc1 | 2.51 µM (active) | 
11 | C#CCCCO/N=C1/C[C@@H](O)[C@@H](O)[C@@H]2[C@@H]3C(=O)N(CC)C(=O)[C@H]3CC[C@H]12 |  | -28.1% [at 11.4 µM] (inactive)
12 | COc1ccccc1NC(=S)NCCc1ccccc1 | 3.16 µM (active) | 
13 | CCN1C(=O)[C@H]2[C@H]3[C@H](O)[C@H](O)C/C(=N/OCC(C)C)[C@@H]3CC[C@@H]2C1=O |  | -7.39% [at 11.4 µM] (inactive)
14 | Cc1cccc(NC(=O)CC2Nc3cccc4cccc(c34)NC2=O)c1 (stereo not drawn) | 2.24 µM (active) | 
15 | C[C@@]12CCC(=O)C=C1CC[C@@H]1[C@@H]2[C@H](O)C[C@]2(C)[C@@H]1CC[C@]2(O)C(=O)CO |  | 16.8% [at 25.6 µM] (inactive)
16 | O=C(c1cc(-c2cccs2)on1)N1CCN(c2ccc(F)cc2)CC1 | 1.41 µM (active) | 
17 | COc1ccc(C(C(=O)NCc2ccccc2)N(Cc2cccs2)C(=O)c2cnccn2)cc1 (stereo not drawn) | 7.08 µM (active) | 
18 | CCC/C=C(\CCC)C(NS(=O)(=O)c1ccc(C(F)(F)F)cc1)c1ccc(C(=O)OC)cc1 (stereo not drawn) | 2.51 µM (active) | 
19 | COc1ccccc1CCn1c(=O)c(-c2cccc(F)c2)nc2cncnc21 | 1 µM (active) | 
20 | CCC(C)(C)n1nnnc1C(C(C)C)N(Cc1ccco1)Cc1cc2cc3c(cc2[nH]c1=O)OCO3 (stereo not drawn) | 10 µM (active) | 
21 | O=c1/c(=C\c2ccc(O)cc2)sc2n1C(c1ccccc1)C(c1ccccc1)=NN=2 (stereo not drawn) | 1.58 µM (active) | 
22 | O=C(SCc1cccc2ccccc12)c1ccc(Cl)cc1 | 1.58 µM (active) | 
23 | CCOC(=O)Cc1csc(NC(=O)c2ccc(Cl)nc2)n1 | 10 µM (active) | 
24 | CC(=O)Nc1nnc(S(N)(=O)=O)s1 |  | 2.11% [at 25.6 µM] (inactive)

Row | SMILES | AC50 | activity, negative = inhibition
25 | Cc1ncc([N+](=O)[O-])n1CC(=O)NCc1ccccc1 |  | -0.585% (inactive)
26 | COc1ccc(-n2nnnc2SCC(=O)Nc2ccccc2)cc1 | 3.98 µM (active) | 
27 | C[C@@H](Cc1cccc(C(F)(F)F)c1)NCCOC(=O)c1ccccc1 |  | -54.8% [at 25.6 µM] (inactive)
28 | OCC1CCCN(Cc2ccc(-c3ccccc3)cc2)C1 (stereo not drawn) |  | 8.82% (inactive)
29 | O=c1cnc2cnc(Nc3ccccc3)nc2n1CCc1ccccc1 | 2 µM (active) | 
30 | COc1cccc(C2C3=C(CC(C)(C)CC3=O)OC(N)=C2[N+](=O)[O-])c1 (stereo not drawn) | 8.91 µM (active) | 
31 | CCC(C)NS(=O)(=O)c1ccc(OCC(=O)NCC2CCCO2)cc1 (stereo not drawn) |  | -20.6% (inactive)
32 | Cc1cc(C)n(C(=O)c2cc3ccccc3c(=O)o2)n1 | 1.58 µM (active) | 
33 | CCOc1ccccc1Nc1nc(-c2sc(NC(=O)c3ccccc3)nc2C)cs1 | 3.16 µM (active) | 
34 | CC(=O)N1c2ccc(S(=O)(=O)CCC(=O)O)cc2CC1C (stereo not drawn) |  | -4.88% (inactive)
35 | CCCCCC1=C2CNC(C)(C(=O)OC)C=C2C(C)C1=O (stereo not drawn) | 20 µM (active) | 
36 | COc1cccc(-c2nc(NCc3ccccc3)c3ccccc3n2)c1 | 3.98 µM (active) | 
37 | CCNC(=O)COC(=O)c1cc(-c2ccc(OC)cc2)nc2ccccc12 | 11.2 µM (active) | 
38 | COc1cccc([C@H](O)Cn2cc(-c3cccc(CON=C(C)C)c3)nn2)c1 |  | -19.8% [at 11.4 µM] (inactive)
39 | CCC(=O)c1ccc(OCC(O)CN(CCc2ccccc2)Cc2ccccc2)cc1 (stereo not drawn) | 1.12 µM (active) | 
40 | COCC(=O)N1CCC2(CC1)CCN(c1ccccn1)CC2 |  | -28.4% (inactive)
41 | C#CCCCO/N=C1/C[C@@H](O)[C@@H](O)[C@@H]2[C@@H]3C(=O)N(C[C@@H]4CCCO4)C(=O)[C@H]3CC[C@@H]12 |  | 1.94% [at 11.4 µM] (inactive)
42 | c1ccc(CN2CC[C@@H](CNc3ncnc4ccccc34)C2)cc1 |  | -7.26% [at 11.4 µM] (inactive)
43 | Cn1cnc([N+](=O)[O-])c1Sc1nc(N)nc2c1ncn2[C@H]1C[C@H](O)[C@@H](CO)O1 |  | 8.27% [at 11.4 µM] (inactive)
44 | OCCn1cnc2c(SCc3ccccc3)ncnc21 |  | 12.6% [at 11.4 µM] (inactive)
45 | COCCn1c(=O)c(C)nc2cnc(N3CCNCC3)nc21 |  | -13.7% (inactive)
46 | N#CCCn1c(=O)c(CCc2ccccc2)nc2cnc(Oc3ccccc3)nc21 | 31.6 µM (active) | 
47 | COc1cc(OC)cc(C(=O)NC(=S)NCCc2ccccc2)c1 | 2.51 µM (active) | 
48 | O=c1c2ccccc2ncn1CCCSc1ccccc1 | 1.41 µM (active) | 

Row | SMILES | AC50 | activity, negative = inhibition
49 | O=C(Nc1ccccc1)/C(=C\c1ccncc1)NC(=O)c1ccccc1 | 0.126 µM (active) | 
50 | COc1ccc(COC(=O)N/N=C2/C[C@@H](O)[C@@H](O)[C@@H]3[C@@H]4C(=O)N(c5cccc(Oc6ccccc6)c5)C(=O)[C@H]4CC[C@H]23)cc1 |  | -11% [at 11.4 µM] (inactive)
51 | COc1ccc2nc(SCC(=O)NN)cc(C)c2c1 |  | -56.5% (inactive)
52 | COc1ccc(CN2CN(c3ccc(Cl)cc3)C(=O)N(n3cnnc3)C2)cc1 |  | -16.1% (inactive)
53 | NC[C@](O)(CS(=O)(=O)O)c1ccc(Cl)cc1 |  | 16% (inactive)
54 | O=C(O)c1cc2cc(Cc3cccnc3)ccc2o1 |  | 34.7% (inactive)
55 | CCN(CC)CCOC(=O)[C@@H](Cc1cccc2ccccc12)C[C@@H]1CCCO1 |  | -28.4% [at 25.6 µM] (inactive)
56 | Cc1ccccc1OCCNC(=S)Nc1ccccc1 | 0.794 µM (active) | 
57 | COc1ccc(-n2ccnc2SCC(=O)Nc2ccc(OC)cc2OC)cc1 | 1.41 µM (active) | 
58 | CCOC(=O)Nc1ccc(C(=O)NCC2CCCO2)cc1 (stereo not drawn) |  | 14.5% (inactive)
59 | Cc1ccc(CSc2nc3c(c(SCC(=O)O)n2)CCCC3)cc1 |  | -21.9% (inactive)
60 | C[C@H]1C[C@H]2[C@H]3CCC4=CC(=O)C=C[C@@]4(C)[C@]3(F)[C@H](O)C[C@]2(C)[C@@]1(O)C(=O)COP(=O)(O)O |  | 18.4% [at 11.4 µM] (inactive)
61 | NC(=O)c1ccc(NC(=O)C2CCCO2)cc1 (stereo not drawn) |  | -17.7% (inactive)
62 | Cc1cc(N2CCOCC2)nc(SCc2ccc(Cl)cc2Cl)n1 | 2.24 µM (active) | 
63 | CNC(=O)/C(C#N)=c1\s/c(=C/C(=O)OC)c(=O)n1-c1ccccc1 | 5.01 µM (active) | 
64 | C/C(=N\NC(=O)CC1N=C(Cc2ccccc2)NNC1=O)c1ccc(Cl)cc1Cl (stereo not drawn) | 28.2 µM (active) | 
65 | O=[N+]([O-])/C=C/c1cn(Cc2ccccc2)c2ccccc12 | 1.41 µM (active) | 
66 | Nc1nc(Nc2ccccc2)nc2c1ncn2[C@@H]1O[C@@H](CO)[C@H](O)[C@H]1O | 0.631 µM (active) | 
67 | O=C(Nc1ccc2ccccc2c1)[C@@H]1C[C@H]1[C@@H](NP(=O)(c1ccccc1)c1ccccc1)c1ccccc1 |  | 0.45% (inactive)
68 | Clc1ccccc1-c1cc(NCc2ccccc2)ncn1 | 7.94 µM (active) | 
69 | CC(C)(C)NCC[C@@H](O)c1cc(C(F)(F)F)nc2c(C(F)(F)F)cccc12 |  | -11% [at 11.4 µM] (inactive)
70 | N[C@@]1(C(=O)O)CN[C@H](C(=O)O)C1 |  | -7.35% (inactive)
71 | COc1ccccc1NC(=S)NC(=O)c1ccc(-c2ccc(Cl)cc2)o1 | 8.91 µM (active) | 
72 | N#Cc1ccccc1-c1ccc2ncnc(NCCN3CCOCC3)c2c1 |  | -23.4% (inactive)

Row | SMILES | AC50 | activity, negative = inhibition
73 | O=C(c1cccc(F)c1)N1CCC2(CC1)CN(c1ccncc1)C2 | 3.16 µM (active) | 
74 | CC1=C(C(=O)Nc2ccccc2F)C(c2ccsc2)C2=C(CC(c3ccccc3)CC2=O)N1 (stereo not drawn) | 5.01 µM (active) | 
75 | NCCC(=O)O |  | 20.3% (inactive)
76 | COC(=O)[C@@H]1CC[C@H](C)[C@@H](c2ccc(C)cc2)N1C(=O)c1ccc(/C=N\O[C@@H](C)CN2CCCc3nc(C)c(C)cc32)cc1 |  | 24.5% [at 11.4 µM] (inactive)
77 | CC(C)(N=NC(C)(C)C1=NCCN1)C1=NCCN1 |  | 30.5% [at 11.4 µM] (inactive)
78 | c1ccc2c(CC3NCCN3)cccc2c1 |  | 28.8% [at 11.4 µM] (inactive)
79 | O=c1[nH][nH]c(C(F)(F)F)c1C=Nc1ccccc1Cl |  | -12.3% (inactive)
80 | O=C(c1ccccc1)C1CN(c2ccccc2)CC1c1ccc(Cl)cc1 (stereo not drawn) | 3.98 µM (active) | 
81 | CC(C)OCCCN1CN(S(=O)(=O)c2cccc(Cl)c2)c2nc3ccccc3nc21 | 3.16 µM (active) | 
82 | O=[N+]([O-])c1ccc(Cl)c(-c2ccc(/C=N/c3c(-c4ccco4)nc4ccccn34)o2)c1 |  | 8.08% (inactive)
83 | COc1ccc(N2CCN(C(=S)Nc3cc(C)ccc3C)CC2)cc1 | 5.62 µM (active) | 
84 | Cc1c(Cl)cccc1NC(=O)CN1CCC(C(O)(c2ccccc2)c2ccccc2)CC1 | 11.2 µM (active) | 
85 | COc1ccc(CNc2nc3nc4c(c(=O)n3[nH]2)CCC4)cc1 |  | -14.3% (inactive)
86 | CS(=O)(=O)N1CCC[C@@]2(CCN(c3ccncc3)C2)C1 |  | -44.5% (inactive)
87 | CC(=O)NCCc1c(Cc2ccccc2)[nH]c2ccccc12 | 25.1 µM (active) | 
88 | O=C(NC1(C(F)(F)F)NC(=O)N(Cc2cccnc2)C1=O)c1ccccc1 (stereo not drawn) | 15.8 µM (active) | 
89 | O=c1c(-c2cccs2)nc2cncnc2n1Cc1ccc(F)cc1 | 7.94 µM (active) | 
90 | CCCSC1=C(C#N)C(c2cccnc2)C(C(=O)OCC)=C(c2ccccc2)N1 (stereo not drawn) | 14.1 µM (active) | 
91 | CS(=O)(=O)Nc1ccc(S(=O)(=O)N2CCOCC2)cc1 |  | 12.7% (inactive)
92 | CN1C(=O)c2ccccc2C(C(=O)O)C1c1cn(C)c2ccccc12 (stereo not drawn) | inactive | 
93 | CCN(CC)CC#CCC(C)(c1ccccc1)c1ccccc1 | 0.447 µM (active) | 
